FLuc counter = qHTS profiling assay for firefly luciferase inhibitor/activator using purifed enzyme and Km concentrations of substrates (counterscreen for miR-21 project); Luciferin 4-monooxygenase (Photinus pyralis), P08659; 360,000 compounds, 6.9% hits; Potency, µM (highest dose often 57.5 µM), for the others: top-dose activity change, negative = inhibition, most hits filed as inhibitors; purified FLuc, Km substrates, luminescence inhibition;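 further: plate controls were vehicle for no effect and reference inhibitor for full effect; nearly all actives have a fitted effect of over 55% in size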
Target sequence (P08659 whole entry, looked up): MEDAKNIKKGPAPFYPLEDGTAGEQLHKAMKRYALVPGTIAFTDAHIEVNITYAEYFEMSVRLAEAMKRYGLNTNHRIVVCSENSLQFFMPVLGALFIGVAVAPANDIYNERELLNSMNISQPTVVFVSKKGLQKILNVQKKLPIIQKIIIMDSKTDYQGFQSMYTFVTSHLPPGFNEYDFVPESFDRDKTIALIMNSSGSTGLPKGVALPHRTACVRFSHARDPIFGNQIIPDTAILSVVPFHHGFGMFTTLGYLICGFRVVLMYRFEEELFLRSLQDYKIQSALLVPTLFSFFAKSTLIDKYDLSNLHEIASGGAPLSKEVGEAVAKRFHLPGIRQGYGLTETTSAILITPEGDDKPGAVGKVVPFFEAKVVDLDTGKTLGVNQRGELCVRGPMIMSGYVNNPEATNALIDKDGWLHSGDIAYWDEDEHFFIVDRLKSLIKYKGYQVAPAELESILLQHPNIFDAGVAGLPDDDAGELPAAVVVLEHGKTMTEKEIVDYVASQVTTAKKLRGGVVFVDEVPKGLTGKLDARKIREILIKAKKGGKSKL
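Purified P. pyralis luciferase, 10 nM final, with Km-level 10 uM D-luciferin and 10 uM ATP in 50 mM Tris acetate pH 7.5, 10 mM Mg acetate, 0.01% Tween-20, 0.05% BSA; 6-point qHTS titration about 60 µM downward; luminescence read.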
ELG1 DNA repair = qHTS screen for small molecules that inhibit ELG1-dependent DNA repair in human embryonic kidney (HEK293T) cells expressing luciferase-tagged ELG1 | HEK293T ELG1-luciferase reporter, luminescence, 16 h; DNA damage induced by 5-fluorouridine | Potency, µM (highest dose often 46.1 µM), for the others: top-dose activity change, negative = inhibition, most hits filed as inhibitors | 330,000 compounds, 2.3% hits | AID 504467, 2011; further: on the % scale 0 is the no-effect control and ±100 the full control effect; nearly all actives have a fitted effect of over 55% in size
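Overnight (16 hr) co-exposure of 2,000 cells/well to 5-fluorouridine and compound at 37 °C preceded detection. Luciferase was quantified via ONE-Glo luminescence; loss of signal denotes inhibition.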
ELG1 genotoxic = qHTS screen for small molecules that induce genotoxicity in human embryonic kidney (HEK293T) cells expressing luciferase-tagged ELG1; HEK293T ELG1-luciferase reporter, luminescence, 16 h; Potency, µM (doses to about 46 µM), for the others: at the highest dose activity change, positive = activation, usual class: activators; 330,000 compounds, 1.3% hits; further: % of control where 0% means no effect; nearly all actives have a fitted effect of over 60% in size
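Genotoxic stress is detected as increased luminescence from luciferase-tagged ELG1 in HEK293T cells, measured with ONE-Glo after a 16 hr treatment at 37 °C.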
Rab9 prom act = qHTS Assay for Rab9 Promoter Activators; Huh7 Rab9 promoter-luciferase reporter, luminescence, 24 h; Potency, µM (top dose mostly 9.22 µM), without a hit: at the highest dose activation, negative = inhibition, most hits filed as activators; 320,000 compounds, 2.8% hits; further: % of control where 0% means no effect; nearly all actives have a fitted effect of over 60% in size
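Huh7 reporter line, Rab9 promoter upstream of luciferase. Compound exposure 24 h at 37 °C in reduced-serum medium with 10% FBS. Read-out: luminescence.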
SMN2 splice up = qHTS Assay for Enhancers of SMN2 Splice Variant Expression | Potency, µM (highest dose often 46.1 µM), for the others: at the highest dose activity change, positive = activation, usual class: activators | HEK293 SMN2-luciferase splicing reporter, luminescence, 30-36 h | 210,000 compounds, 2.8% hits; further: % of control where 0% means no effect; nearly all actives have a fitted effect of over 55% in size
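HEK293 cells carry an SMN2 […]–luciferase reporter in which exon 7 inclusion puts luciferase in frame. Cells were plated 10-12 h before compound addition, then incubated 30-36 h at 37C. ONE-Glo luminescence was read; sodium butyrate at 4.5 mM final served as control.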
NPC1 prom act = qHTS Assay for NPC1 Promoter Activators | Huh7 NPC1 promoter luciferase reporter, 24 h | Potency, µM (highest dose often 9.22 µM), without a hit: at the highest dose activation, usual class: activators | 320,000 compounds, 2.4% hits | AID 485313, 2010; further: % of control where 0% means no effect; nearly all actives have a fitted effect of over 60% in size
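Huh7 cells stably carrying NPC1 promoter–luciferase, plated in Opti-MEM with 10% FBS for 2 h, were exposed to compound in DMSO for 24 h at 37 °C; luciferase reagent was added for 10 min and luminescence read.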
* = called active by the depositor; ? = inconclusive; · = not tested or not shown. Sampled rows, rich in hits. Any-hit rate of the full collection: about 9.2%. The call rests on the fitted dose curve; in most records, active means well fitted curve in the direction sought with a large enough effect; inconclusive means small, poorly fitted or top-dose-only effect, or another doubt; inactive means no such curve, though single readings can be large; an effect the other way counts as inactive or inconclusive. Potency means the concentration at half of the fitted maximal effect.

SMILES | FLuc counter | ELG1 DNA repair | ELG1 genotoxic | Rab9 prom act | SMN2 splice up | NPC1 prom act
CCOc1ccc(-c2nnc3ccc(SCc4ccc(C(=O)OC)o4)nn23)cc1 | -9% | 21µM* | -3% | 22% | -18% | 0%
COc1cccc(C(=O)Nc2ccc(NC(C)=O)cc2)c1 | ? | ? | ? | 27% | 17% | 15%
O=C1c2ccccc2CCC12N=NCC2c1ccc(Cl)cc1 (stereo unspecified) | 21µM* | -6% | 0% | 7% | -13% | -4%
Clc1ccc(-c2noc3ncnc(N4CCCCC4)c23)cc1 | -16% | · | · | · | -19% | ·
COc1ccc(C(=O)Nc2ccc3ccccc3c2)c(OC)c1 | 0.85µM* | ? | 2.1µM* | ? | · | 3.5µM*
O=C(/C=C/c1ccccc1)Nc1cccnc1Cl | 12µM* | ? | 18µM* | 2.2µM* | · | 2.2µM*
COC(=O)C1=NN(C(=O)c2ccccc2)C(O)(c2ccc([N+](=O)[O-])cc2)C1 (stereo unspecified) | 24µM* | 7% | -1% | 0% | · | -2%
N#Cc1c(NC(=O)/C=C/c2ccco2)sc2c1CCCC2 | 4.8µM* | ? | 2.9µM* | ? | 3.5µM* | ?
CCOc1ccc(C(=O)NC(=S)Nc2cccc(NC(=O)c3ccco3)c2)cc1[N+](=O)[O-] | -1% | 23µM* | -3% | -5% | 4% | 0%
O=C(Nc1ccc2c(c1)N(S(=O)(=O)c1cccs1)CCC2)c1c(F)cccc1F | 1% | ? | 4% | -5% | · | -1%
O=C(Nc1ccc(O)cc1)c1ccccc1OCc1ccccc1 | -20% | ? | 0% | 1% | · | 0%
Cc1nn(CCOc2ccccc2)c(=O)n1-c1c(F)cccc1F | 24µM* | ? | ? | 4µM* | 13µM* | 2.8µM*
O=C(Nc1ccc(F)c(Cl)c1)c1cc(S(=O)(=O)N2CCCc3ccccc32)ccc1F | 12µM* | · | · | · | · | ·
COc1ccccc1/C=C/c1ccc2cccc(O)c2n1 | 4.8µM* | ? | 21µM* | ? | · | ?
CN(C(=O)COC(=O)/C=C/c1cn(-c2ccccc2)nc1-c1ccc2c(c1)OCCO2)C1CCS(=O)(=O)C1 (stereo unspecified) | -8% | 21µM* | -11% | -8% | 8% | -5%
CC12CCC(C/C1=N\N=C1\NC(=O)/C(=C\c3ccc(Cl)cc3)S1)C2(C)C (stereo unspecified) | 6µM* | ? | 12% | 16% | -30% | 8%
COC(=O)C1=C(CN2CCN(C)CC2)NC(=O)NC1c1cc(C)ccc1C (stereo unspecified) | 0% | 7% | -1% | -10% | 14% | -2%
O=C(Nc1ccc(N2CCCC2)cc1)C(c1ccccc1)c1ccccc1 | 3% | 5% | 3% | -4% | -13% | -2%
O=C(CCN1CCC(c2cccs2)=N1)c1cccs1 | ? | ? | 10% | 7% | · | 12%
O=C(O)CN1CCN(Cc2cccc(Cl)c2)C1=O | 1% | -1% | 0% | -6% | · | -1%
Cc1ccc(-n2c(C)nn(CCOc3ccccc3)c2=O)cc1 | ? | ? | ? | 3.2µM* | 11µM* | ?
CCOC(=O)CNC(=O)c1ccc(C)cc1 | 13µM* | 9% | 10% | 2% | 10% | 0%
COc1ccc(N(CC(=O)Nc2cccc(C)c2)S(=O)(=O)c2ccc(C)cc2)cc1OC | 0% | 2% | 6% | 0% | · | -4%
NC(=O)C1CCCN(C(=O)c2ccc(-c3cccc(Cl)c3Cl)o2)C1 (stereo unspecified) | 9.5µM* | ? | ? | ? | · | ?
CC(C)=CC1C(C(=O)Nc2ccc(S(=O)(=O)N3CCOCC3)cc2)C1(C)C (stereo unspecified) | 0% | ? | -4% | -5% | · | -4%
SMILES | FLuc counter | ELG1 DNA repair | ELG1 genotoxic | Rab9 prom act | SMN2 splice up | NPC1 prom act
COc1ccc(CNc2ncnc3c2[nH]c2ccccc23)cc1 | ? | 2.1µM* | -8% | -17% | · | -5%
Nc1ncccc1C(=O)OCC(=O)N1CCN(S(=O)(=O)c2ccc(Cl)cc2)CC1 | 8% | 9.2µM* | -13% | -6% | · | -4%
CC(=O)c1ccc(NC(=O)c2ccc3nc(C)sc3c2)cc1 | ? | ? | ? | 2.8µM* | · | 2µM*
c1ccc(-c2noc(-c3cccnc3)n2)nc1 | 13µM* | ? | 5.2µM* | 2µM* | 11µM* | 2.8µM*
CCOc1ccc(-c2nnc3ccc(SCC(=O)Nc4nc5ccc(C)cc5s4)nn23)cc1 | 0% | 8.2µM* | -7% | -2% | -10% | -3%
COc1ccc(-n2nc3c(c2NC(=O)COc2cccc(OC)c2)CS(=O)(=O)C3)cc1 | 0% | -16% | -7% | 10% | · | 5%
CCOc1ccc(NC(=O)Nc2ccc3c(c2)CCC3)cc1 | -2% | -6% | 14% | 16% | · | 25%
COc1ccc(CCNc2cc(C)nc3c(-c4ccccc4)cnn23)cc1OC | -7% | ? | -5% | -1% | -29% | 0%
CC(C)Cc1cc(C(=O)N2CCC(N3CCC(C(=O)N4CCOCC4)CC3)CC2)n[nH]1 | -3% | -5% | 1% | -1% | · | 0%
O=C(COc1ccccc1)N1CCc2ccccc21 | 5.4µM* | ? | ? | 1.3µM* | 14µM* | ?
COc1cccc([C@@H]2Oc3ccc(Br)cc3C[C@H]2O)c1 | · | · | · | · | 1% | ·
COc1ccc2cc(CCNC(=O)c3cc4ccccc4o3)c(=O)[nH]c2c1 | 6% | -8% | -5% | -1% | · | 2%
Cn1c(=S)oc2ccccc21 | -2% | -13% | -3% | -6% | · | -4%
COc1ccc(C(=O)Nc2nc(-c3ccccc3)c(C(C)=O)s2)c(OC)c1 | 0.85µM* | 28% | ? | ? | 1% | 25%
O=C(NN=C1CCCCCC1)c1c[nH]c2ccccc12 | 12µM* | 14% | -1% | -1% | 7% | 0%
CCOC(=O)c1sc(NC(=O)c2ccncc2)c(C#N)c1C | 11µM* | 21µM* | -4% | -9% | -75% | -1%
O=C(Nc1cccc(NC(=O)c2ccccc2)n1)c1ccccc1 | 9.5µM* | -8% | 0% | 0% | · | -1%
CC(=O)N1CCC(N(Cc2ccco2)C(=O)Nc2ccc(Br)cc2F)CC1 | 1% | · | · | · | · | ·
Cc1nc2c(-c3ccccc3)c(C)nn2c(C)c1CCC(=O)NCc1cccc(Cl)c1 | -6% | · | · | · | 1% | ·
